In this test the target is Fibroblast growth factor 10 (Homo sapiens) (UniProt O15520). Briefly: compounds binding fibroblast growth factor 10 – biochemical, small-molecule microarray, 635 nm fluorescence, primary screen (AID 1102). To be noted: FGF10 binding, fluorescence 635 nm, higher = more signal.
Chain of Fibroblast growth factor 10 (Homo sapiens) (O15520 whole entry, looked up): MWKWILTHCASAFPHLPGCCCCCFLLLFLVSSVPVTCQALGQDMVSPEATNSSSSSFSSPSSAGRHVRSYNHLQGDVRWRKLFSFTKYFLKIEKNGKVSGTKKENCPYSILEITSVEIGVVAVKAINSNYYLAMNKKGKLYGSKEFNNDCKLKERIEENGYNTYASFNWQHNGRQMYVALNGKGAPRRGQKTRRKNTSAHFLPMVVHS
In the case of `COC(=O)[C@@]1(Cc2ccccc2)[C@H]2c3cc(C(=O)N4CCCC4)[nH]c3C[C@H]2CN1C(=O)c1ccccc1`, the composite z-score is -0.486.
To `O=C(O)[C@H](Cc1ccccc1)n1cc(-c2ccccn2)nn1` belongs 0.3.
In turn, `O=C1O[C@@H](c2ccccc2)[C@@H](c2ccccc2)N2[C@@H](c3ccccc3OCCO)[C@]3(C(=O)Nc4ccc(C#CCCO)cc43)[C@@H](C(=O)N3CCN(c4ncccn4)CC3)[C@H]12` had a composite z-score of 0.376.
With `COc1ccc([Si](C)(C)[C@@H]2[C@@H](CCO)O[C@]3(C(=O)N(Cc4cccc(N5C(=O)c6ccccc6Oc6ccccc65)c4)c4ccccc43)[C@H]2C)cc1`, the composite z-score is -0.502.
`CN(C)CCCN1C(=O)[C@@]2(c3ccc([N+](=O)[O-])cc3)CC(=O)N(CC34CC5CC(CC(C5)C3)C4)[C@@H]2c2ccc(CO)cc21` showed a composite z-score of -0.173.
With `C[C@]12C(=O)N(CCCCCCO)[C@@H]3C(=O)N(c4ccc(Cl)cc4)CC=CC31O[C@@H]1/C=C\CCCOC(=O)C12` (stereo not given in full) the figure was -0.188.
For `CC1CC/C=C\[C@H]2OC34C=CCN(c5ccc6ccccc6c5)C(=O)[C@H]3N(C(CO)C(C)C)C(=O)[C@@H]4C2C(=O)O1` (stereo not given in full), the composite z-score was -0.209.
Turning to `O=C1O[C@@H](c2ccccc2)[C@@H](c2ccccc2)N2[C@@H](c3ccc(O)cc3)[C@]3(C(=O)Nc4ccc(C#CC5=CCCCC5)cc43)[C@@H](C(=O)N3CCN(c4ncccn4)CC3)[C@H]12`, the composite z-score amounted to 1.33.
As for `C[C@H]1ON(c2ccc(C(=O)OC(C)(C)C)cc2)[C@@H](c2ccc(O)cc2)[C@@H]1C(=O)N1C(=O)OC[C@@H]1c1ccccc1`, the composite z-score came out at 0.994.
In turn, `CCOC(=O)C[C@H]1[C@H](OC(=O)Cc2ccc3c(c2)OCO3)[C@@H](NC(=O)C2CCCCC2)c2cc(OCCCO)ccc2N1C(=O)c1ccc2ccccc2n1` displayed a composite z-score of 1.47.
To `CN1C(=O)C2C=CC(C(O)c3c(F)cccc3Cl)N(Nc3ccccc3)C2C1=O` (stereo not given) belongs 0.657; to `COCCCNC(=O)[C@]1(Cc2ccccc2CN=[N+]=[N-])N=C(c2ccc(OCCCO)cc2)O[C@@H]1c1ccccc1`, 0.573.
In the case of `[N-]=[N+]=NCc1ccccc1C[C@@]1(C(N)=O)N=C(c2ccc(OCCCO)cc2)O[C@@H]1c1ccccc1CN=[N+]=[N-]`, the composite z-score turned out to be 1.26.
The molecule `COC(=O)[C@@]1(Cc2ccc(OC)cc2)[C@H]2c3cc(C(=O)N4CCCC4)n(CCc4cc5ccccc5[nH]4)c3C[C@H]2CN1C(=O)c1ccccc1` displayed a composite z-score of 0.893.
`COCCOC(=O)N1C(=O)[C@@]2(c3cc(C#Cc4ccc(OC)cc4)ccc31)[C@H](C(=O)NC[C@H](O)c1ccccc1)[C@H]1C(=O)O[C@H](c3ccccc3)[C@H](c3ccccc3)N1[C@@H]2c1ccc(O)cc1` registered a composite z-score of 1.17.
Molecule `C=CC[C@@]12N=C(c3ccc(OCCCO)cc3)O[C@@H]1c1ccccc1N(CCS(=O)(=O)c1ccccc1)C2=O` had a composite z-score of 0.397.
`C=CCN1C(=O)[C@]2(CC=C)N=C(c3ccc(OCCCO)cc3)O[C@@H]2c2ccccc21`: the composite z-score is 0.506.
On to `Cc1ccc(S[C@]2(C(=O)NCC(C)C)CC(=O)N(Cc3ccccc3Cl)[C@@H]2c2ccc(CO)cc2I)cc1`, for which the composite z-score is -0.85.
As to `COc1ccccc1CN1C(=O)c2ccccc2[C@](Cc2ccccc2I)(C(=O)NC(C)C)[C@@H]1c1ccc(CO)cc1`, the composite z-score was 1.32.
Regarding `CCOc1cc(C(O)C2C=CC3C(=O)N(C4CCCCC4)C(=O)C3N2Nc2ccc(OC)cc2)ccc1O` (stereo not given), the composite z-score amounted to 0.423.
`COCCOC(=O)N1C(=O)[C@@]2(c3cc(C#Cc4ccc(OC)cc4)ccc31)[C@H](C(=O)N1CCCCCCC1)[C@H]1C(=O)O[C@H](c3ccccc3)[C@H](c3ccccc3)N1[C@@H]2c1ccc(O)cc1` showed a composite z-score of 0.546.
To `C=C(C(=O)CC[C@H](OC(=O)c1cccnc1)c1ccc(CO)o1)C(C)C` belongs 0.866.
In turn, `COC(=O)[C@H](Cc1ccccc1)N1CC(/C=C/C2CC2)=C[C@@H]1[C@@H](O)Cc1ccccc1` gave a composite z-score of 1.47.
In turn, `COC(=O)[C@@]1(Cc2ccc(OC)cc2)[C@H]2c3cc(C(=O)N(C)C)n(Cc4nc5ccccc5[nH]4)c3C[C@H]2CN1C(=O)c1ccccc1` showed a composite z-score of 1.09.
`CN(C)C(=O)[C@]1(CCC(=O)OC(C)(C)C)N=C(c2ccc(OCCCO)cc2)O[C@@H]1c1ccccc1` came in with a composite z-score of 0.617.
With `COCCOC(=O)N1C(=O)[C@@]2(c3cc(C#CC4(O)CCCCCC4)ccc31)[C@H](C(N)=O)[C@H]1C(=O)O[C@H](c3ccccc3)[C@H](c3ccccc3)N1[C@@H]2c1ccccc1OCCO` the figure was 1.15; with `Cc1ccc(S[C@]2(C(=O)NCC(F)(F)F)CC(=O)N(Cc3ccccc3)[C@@H]2c2ccc(CO)cc2)cc1`, -0.409.
The molecule `COCCCNC(=O)[C@@]1(Sc2ccc(C)cc2)CC(=O)N(C2Cc3ccccc3C2)[C@@H]1c1ccc(CO)cc1I` had a composite z-score of -0.235.
`C=CC[C@]1(C(=O)N(C)C)N=C(c2ccc(OCCCO)cc2)O[C@H]1c1ccccc1N=[N+]=[N-]`: the composite z-score was determined as 0.762.
With `CCOC(=O)C1=CC[C@@H](c2ccccc2C(F)(F)F)N(S(=O)(=O)c2ccc(C)cc2)C1` the figure was 1.18; with `CC(C)C(O)C1C=CC2C(=O)N(C)C(=O)C2N1N(c1ccccc1)c1ccccc1` (stereo not given), -0.879.
With `CCOC(=O)C1=CC[C@@H](c2ccc([N+](=O)[O-])cc2)N(S(=O)(=O)c2ccc(C)cc2)[C@H]1c1ccccc1` the figure was 1.21; with `[N-]=[N+]=NCc1ccccc1C[C@@]1(C(=O)N2CCCCC2)N=C(c2ccc(OCCCO)cc2)O[C@@H]1c1ccccc1N=[N+]=[N-]`, 0.128.
As to `C=C(/C(=C/C[C@@H](OC(=O)c1ccncc1)c1ccccc1OCCO)c1cc(C(=O)OC)ccc1OC)C(C)C`, the composite z-score turned out to be 1.12.
To `COCCOC(=O)N1C(=O)[C@@]2(c3cc(C#CC4(O)CCCCCC4)ccc31)[C@H](C(N)=O)[C@H]1C(=O)O[C@H](c3ccccc3)[C@H](c3ccccc3)N1[C@@H]2c1ccc(O)cc1` belongs 1.09.
